Assay outcomes as filed in PubChem.
A selection: hits, their analogues and other compounds. The true share with any hit is near 3.2%.
LASV entry inh – Lassa virus entry inhibition; Potency, µM (titrated, usually from 37.9 µM), for inactives: top-dose activity change, negative = inhibition, most hits filed as inhibitors; AID 540256; hit rate 1.2% among 300,000; Lassa virus pseudotype entry inhibition, cell reporter; calls by dose curve; tested in HEK293 cells; note: nearly all actives have a fitted effect of over 50% in size
FMDV antiviral – blocks foot and mouth disease virus | FMDV antiviral cell-based qHTS | Potency, µM (highest dose often 57.9 µM), inactives show at the top dose activity change, negative = inhibition, hits mostly inhibitors | hit rate 1.2% among 410,000 | AID 1159524; calls by dose curve; tested in HEK293T cells; note: read-out not given here; nearly all actives have a fitted effect of over 45% in size
MARV entry inh – Marburg virus entry inhibition. Marburg virus pseudotyped entry inhibition, cell reporter. Potency, µM (doses to about 37.8 µM), inactives show at the highest dose activity change, negative = inhibition, most hits filed as inhibitors. hit rate 1.8% among 300,000; calls by dose curve; tested in HEK293 cells
VACV Venus inh – vaccinia inhibition (Venus reporter). hit rate 0.46% among 330,000. Vaccinia virus Venus reporter expression, fluorescence. Potency, µM (titrated, usually from 36.5 µM), for the others: at the top dose activity change, negative = inhibition, usual class: inhibitors; calls by dose curve; tested in A549 cells; note: nearly all actives have a fitted effect of over 30% in size
Vaccinia mCherry – vaccinia inhibition (mCherry reporter). hit rate 0.63% among 310,000. Vaccinia virus mCherry reporter infection, fluorescence. Potency, µM (series often up to 36.5 µM), for inactives: at the top dose activity change, negative = inhibition, hits mostly inhibitors; calls by dose curve; tested in A549 cells; note: nearly all actives have a fitted effect of over 35% in size
* marks the source's active call; other numbers are inactive results; i = inactive; u = inconclusive; x = not tested or not shown; [ ] = remark or other dose. % is set by controls: 0 for no effect and ±100 for the full control effect; potency is the fitted concentration of half-maximal effect.

SMILES	LASV entry inh	FMDV antiviral	MARV entry inh	VACV Venus inh	Vaccinia mCherry
COc1ccc(-n2nc3ccc(NC(=O)c4ccc(C#N)cc4F)cc3n2)cc1Cl	-5%[46.1 µM]	-24%	u	5%	3%
CCCCCn1c(=O)[nH]c2cc(C(=O)NCCCN3CCCCC3CC)ccc2c1=O (configuration not stated)	-16%[46.1 µM]	-16%	u	-12%	i
C/C(=N\N=C1\NC(=O)C(Cc2ccccc2)S1)c1ccccc1 (configuration not stated)	2.3µM*	3%	25%	x	x
CN1CCN(CC(=O)N2N=C(c3cccs3)CC2c2ccco2)CC1 (configuration not stated)	u	-7%	-2%	-3%	i
Cn1c(CCN2CCN(c3ccccn3)CC2)nc2cc(NC(=O)COc3ccc(Cl)cc3)ccc21	x	11µM*	x	x	x
COc1ccc(-c2nn(-c3ccccc3)cc2C(=O)n2nnc3ccccc32)cc1	5%	20µM*	8%	-5%	-14%
CCOC(=O)c1ccc2nc(NC(=O)c3cccs3)sc2c1	u	16%	4.5µM*	-27%	u
CCNC(=S)NNC(=O)c1cc(-c2ccc(OCC)cc2)nc2ccccc12	1.2µM*	13µM*	u	x	x
CC1Oc2cc3c(-c4c(O)cc(O)c5c(O)c6c(cc45)OC(C)C(C)C6=O)c(O)cc(O)c3c(O)c2C(=O)C1C (configuration not stated)	x	u	x	4µM*	u
CC(C)Cc1nc2cc(NS(=O)(=O)N(C)C)cc(C(=O)N3CCOCC3)c2n1C	x	26%	x	-5%	-13%
Cc1cc(C)c2nc(NNC(=O)c3ccc(S(=O)(=O)N4CCc5ccccc5C4)cc3)sc2c1	16µM*	-16%	u	u	16µM*
CCOC(=O)c1c2c(n(C)c1C)C(=O)C(=O)c1ccc(Br)cc1-2	u	8.9µM*	u	-8%	-6%
CCOC(=O)C1C=CN=C1C (configuration not stated)	x	x	14%	x	x
O=C(/C=C/c1ccnc2ccccc12)c1cccs1	u	-70%	3.2µM*	-20%	i
CSc1cccc(NC(=O)CSc2ncccc2C(=O)Oc2cccc([N+](=O)[O-])c2)c1	14%	0%	-5%	-18%	-1%
Cc1ccc2cc(C=C(C#N)C#N)c(N3CCCCC3)nc2c1	21%	x	-23%	-10%	-19%
CCOC(=O)C1(CCc2ccccc2)CCN(Cc2c(O)cccc2OC)CC1	u	32µM*	u	-22%	-29%
Cc1cccc(N2CCN(c3ncnc4onc(C)c34)CC2C)c1 (configuration not stated)	u	3.2µM*	x	-13%[7.34 µM]	-10%[7.34 µM]
O=C1/C(=C/c2ccccc2)CCc2ccc(Cl)nc21	u	35µM*	u	4%	-20%
COc1cc(NC(=O)C2Cc3ccccc3N2C(=O)c2ccccc2)cc(OC)c1 (configuration not stated)	-9%[46.1 µM]	-14%	x	1%	0%
COC(=O)[C@@H]1[C@H]2SC(C)(C)[C@H](C(=O)OC)N2C(=O)N1Cc1cc2ccccc2n1S(=O)(=O)c1ccccc1	x	x	x	-18%	i
COc1cc(OC)cc(C(=O)NC(=S)Nc2nc(-c3cc4ccccc4o3)cs2)c1	x	-8%	x	15%[7.34 µM]	0%[7.34 µM]
COc1cc(C2c3cc4c(cc3CC3COC(=O)C32)OCO4)cc(OC)c1OC (configuration not stated)	x	-14%	x	u	-21%
CN1CCN(CCc2nc3cc(NC(=O)COc4ccccc4)ccc3n2C)CC1	-2%	-13%	-7%	x	x
COc1cccc([C@@H]2Oc3ccc(Br)cc3C(=O)[C@@H]2OC(=O)Nc2cc(OC)c(OC)c(OC)c2)c1	x	x	5%[14.2 µM]	x	x
SMILES	LASV entry inh	FMDV antiviral	MARV entry inh	VACV Venus inh	Vaccinia mCherry
CC1CCCCC1NC(=O)CSc1nnc(COc2ccc(Cl)cc2)o1 (configuration not stated)	1%[46.1 µM]	1%	-15%[46.1 µM]	4%	-23%
O=C(Nc1ccc(Cl)cc1Cl)C1=Cc2ccccc2OC1	13µM*	-32%	u	-17%	-26%
NS(=O)(=O)c1ccc(NS(=O)(=O)c2ccc(NC(=S)Nc3ccccc3)cc2)cc1	-2%	13%	16%[46.1 µM]	-4%	i
CN(C)S(=O)(=O)Oc1ccc(C(=O)Nc2cccc(Cl)c2)cc1	-23%[46.1 µM]	2%	u	-9%	-8%
Cc1ccc(NC(=O)CCN2CCN(C/C=C/c3ccccc3)CC2)cc1	-30%	u	8.9µM*	u	x
CC(=O)[C@@]12C3[C@@H](CCN3C(=O)N[C@H]1c1ccccc1)[C@H]2c1ccccc1 (some centres not stated)	x	x	21%[14.2 µM]	x	x
